These results are taken from PubChem BioAssay (NCATS).

Inconclusive results are not listed. Values without a mark were called inactive. Calls follow the shape of the dose curve; as a rule, active = well fitted cell-killing curve with a large enough effect; inconclusive = small, poorly fitted or top-dose-only effect; inactive = flat fitted curve, though single readings scatter.

The assay is described as follows: qHTS of pediatric cancer cell lines to identify multiple opportunities for drug repurposing: Primary screen for U-2 OS cells (AID 1347096).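 Also: plate controls were DMSO wells for no effect and bortezomib positive control wells for full effect; nearly all actives have a fitted effect of over 50% in size.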 The note with it: U-2 OS viability, CellTiter-Glo luminescence, 48 h; series mostly up to 46 µM; activity change, negative = cytotoxic: at the top concentration. The text has this:
Drug repurposing or repositioning has been offered as a strategy for drug development in oncology programs. This approach has special potential for childhood cancers and other rare or orphan diseases, where the expected return on new drug development has been a disincentive to pharmaceuticals.
In this project we exploit the poly-pharmacology of drugs to discover new indications via phenotypic screening of a panel of 19 well-characterized cell lines derived from solid tumors seen in children and adolescents. The goal is to identify approved drugs with previously unrecognized anticancer properties that has the potential to reveal new mechanisms and biological processes involved in carcinogenesis or drug resistance. We employed a titration-based paradigm (quantitative high-throughput screening or qHTS), where all compounds were tested at multiple concentrations for their effect on cell viability. Concentration-response curves (CRCs) were derived directly from the primary screen, and both potency and efficacy values were used to identify compounds with robust bioactivity profiles. We screened the NIH Chemical Genomics Center (NCGC) Pharmaceutical Collection (NPC) and Mechanism Interrogation Plate (MIPE) small molecule collections of approved and investigational compounds against these cell lines; and measured metabolically active cells after 48 hours of compound treatment as a proxy for cell viability.
Assay Submitter: Nathalia J. Martinez, National Center for Advancing Translational Sciences, National Institutes of Health, Rockville, MD, USA; email: natalia.martinez@nih.gov
[1] Shen, M et al. Quantitative high-throughput phenotypic screening of pediatric cancer cell lines identifies multiple opportunities for drug repurposing. Oncotarget 2017 Dec 19;9(4):4758-4772. PMID 29435139.
The cells were obtained from University of North Carolina (UNC), Pediatric Preclinical Testing Program (PPT), and Coriell Institute (CI).
qHTS cell viability assay:
Cells were assayed in growth media at a density of 500-1,000 cells/well. Five microliters of cells were dispensed into 1,536-well, white, solid-bottom, TC-treated plates (Greiner Bio One) using a multidrop dispenser and incubated at 37 degrees C, 5% CO2, under a humidified atmosphere for 5 hours. Twenty-three nanoliters of compounds and controls (neutral control DMSO or positive control bortezomib at final concentration of 2.3 µM) were subsequently transferred by Kalypsys pintool. For primary screens, the MIPE collection was tested at 11-point dilutions (final concentrations range from 0.78 nM to 46 µM) and the NPC collection at 8-point dilutions (final concentrations range from 0.59 nM to 46 µM). Compounds tested in follow-up screens were assayed at 11-point dilutions. Cells were incubated for 48 hours, followed by addition of 3 µL of CellTiter-Glo (Promega). After a 15 min incubation at room temperature, samples were analyzed for luminescence intensity using a ViewLux High-throughput CCD imager equipped with clear filters.
In general terms: Quantitative high-throughput screening tests each substance at several concentrations.
Regarding `CC(C)=CCN1CC[C@@]2(C)c3cc(O)ccc3C[C@@H]1[C@@H]2C`, the “activity change, negative = cytotoxic” value is -12.1% [at 92.7 µM]. Take `CCC(=O)O[C@H]1CC[C@H]2[C@@H]3CCC4=CC(=O)CC[C@]4(C)[C@H]3CC[C@]12C`: the “activity change, negative = cytotoxic” value is 2.23%. Then `N#Cc1nn(-c2c(Cl)cc(C(F)(F)F)cc2Cl)c(N)c1S(=O)C(F)(F)F` (stereo not given), with -19.8%; and `NC(=O)OCCCc1ccccc1`, with 11.8%. On to `COc1ccc2c(C(=O)c3ccc(Cl)cc3)c(C)n(CC(=O)O)c2c1`, for which the “activity change, negative = cytotoxic” value was 0.566%. Then `CCN(CC)CCOC(=O)C(C)(c1ccccc1)c1ccccc1`, with -7.98%; and `CCCCC1C(=O)NC(=O)N(C2CCCCC2)C1=O` (stereo not given), with 10.4%; and `Cc1nnc2n1-c1sc(CCC(=O)N3CCOCC3)cc1C(c1ccccc1Cl)=NC2`, with 8.13%. As for `Cc1nc2ccccc2c(=O)n1-c1ccccc1Cl`, the “activity change, negative = cytotoxic” value was -13.6% [at 92.7 µM]. In the case of `CCOC(=O)C1(c2ccccc2)CCN(CCc2ccc(N)cc2)CC1` it was 5.25%; in that of `COc1cc(N)c(Cl)cc1C(=O)NC1CN2CCC1CC2` (stereo not given), 3.95%. For the molecule `CN(C)CCc1c[nH]c2cccc(O)c12`, the “activity change, negative = cytotoxic” value is 4.82% [at 92.7 µM]. With `CC(C)(O)C(Cl)(Cl)Cl`, the “activity change, negative = cytotoxic” value is 13.2%. Then `O=c1n(Cl)c(=O)n(Cl)c(=O)n1Cl`, with 4.93%; and `CCOP(=S)(OCC)O/N=C(\C#N)c1ccccc1`, with 5.6%.

In the case of `CCC(=O)OC1(c2ccccc2)CCN(C)CC1`, the “activity change, negative = cytotoxic” value is -2.38% [at 92.7 µM]. On to `OC(c1ccccc1)(c1ccccc1)C1CCNCC1`, for which the “activity change, negative = cytotoxic” value was 4%.

In the case of `O=C(CCCN1CCC(n2c(=O)[nH]c3ccccc32)CC1)c1ccc(F)cc1`, the “activity change, negative = cytotoxic” value was -13.3%. Then `CN(C)CCc1c[nH]c2ccccc12`, with -6.07% [at 155 µM]. In the case of `O=C(O)Cc1ccccc1` it was -3.43%; in that of `CC1=C2[C@H]3OC(=O)[C@@H](C)[C@@H]3CC[C@@]2(C)C=CC1=O`, -12.4%; in that of `CC1N=C(N)OC1c1ccccc1` (stereo not given), -10.8% [at 92.7 µM]. Then `CNC(=O)Oc1cccc2ccccc12`, with 5.35%; and `Nc1ccc(N)cc1`, with -4.4%.

`Cc1ccc(N=CN(C)C=Nc2ccc(C)cc2C)c(C)c1`: the “activity change, negative = cytotoxic” value is 12.2%.

Regarding `COc1ccc(CN2CCNCC2)c(OC)c1OC`, the “activity change, negative = cytotoxic” value was 10.6%. In the case of `C[N+]1(CCC(C(N)=O)(c2ccccc2)c2ccccc2)CCCCC1` it was 8.45%; in that of `CC(C)NCC(O)c1ccc(N)c(C#N)c1` (stereo not given), 9.77%.

As for `CCN(CC)C(C)C(=O)c1ccccc1` (stereo not given), the “activity change, negative = cytotoxic” value was 15.7%. In the case of `CC(C)=C[C@@H]1[C@@H](C(=O)OCc2coc(Cc3ccccc3)c2)C1(C)C` it was 0.586%; in that of `COc1cc(CC#N)cc(OC)c1OC`, 10.3%. Then `CC#C[C@]1(O)CC[C@H]2[C@@H]3C[C@H](C)C4=CC(=O)CC[C@]4(C)[C@H]3CC[C@@]21C`, with 2.56%; and `CC(C)(C)OC(=O)c1ncn2c1[C@@H]1CCCN1C(=O)c1c(Br)cccc1-2`, with 2.35%. Then `CN1C(=O)CN=C(c2ccccc2)c2cc(Cl)ccc21`, with -15.2%; and `CCC(=O)C(CCN(C)C)(c1ccccc1)c1ccccc1`, with 3.44%. As to `COc1cc(CC(C)N)c(OC)cc1Br` (stereo not given), the “activity change, negative = cytotoxic” value was -13.2% [at 92.7 µM]. `CCC1(c2ccccc2)CCC(=O)NC1=O` (stereo not given): the “activity change, negative = cytotoxic” value is 11.3%. In the case of `Oc1ccc([C@H]2CNCc3c2ccc(O)c3O)cc1O` it was -12.1%; in that of `CC(C(O)c1ccccc1)N(C)C/C=C/c1ccccc1` (stereo not given), -9.2%; in that of `CC[C@H]1C[C@@H]2C[C@H]3c4[nH]c5ccc(OC)cc5c4CCN(C2)[C@@H]13`, -9.17% [at 92.7 µM].
